# Reference: PubChem BioAssay AID1058 (Emory University Molecular Libraries Screening Center, 2008)
# Results with a measured potency or affinity are listed apart. Activity calls are given as the source filed them.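 Rule for the calls: active = fitted IC50 of 30 µM or less, with percent of control binding at that IC50 of 60 or less; inactive = the rest.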
# Target: Mothers against decapentaplegic homolog 3 (Homo sapiens) (UniProt P84022)
# Assay: blockers of Smad3 complex formation in lysate – cell lysate, secondary confirmation, chemiluminescent ELISA, HEK293 lysate, dose response (AID 1058)
# Sequence of Mothers against decapentaplegic homolog 3 (Homo sapiens) (P84022 whole entry, looked up): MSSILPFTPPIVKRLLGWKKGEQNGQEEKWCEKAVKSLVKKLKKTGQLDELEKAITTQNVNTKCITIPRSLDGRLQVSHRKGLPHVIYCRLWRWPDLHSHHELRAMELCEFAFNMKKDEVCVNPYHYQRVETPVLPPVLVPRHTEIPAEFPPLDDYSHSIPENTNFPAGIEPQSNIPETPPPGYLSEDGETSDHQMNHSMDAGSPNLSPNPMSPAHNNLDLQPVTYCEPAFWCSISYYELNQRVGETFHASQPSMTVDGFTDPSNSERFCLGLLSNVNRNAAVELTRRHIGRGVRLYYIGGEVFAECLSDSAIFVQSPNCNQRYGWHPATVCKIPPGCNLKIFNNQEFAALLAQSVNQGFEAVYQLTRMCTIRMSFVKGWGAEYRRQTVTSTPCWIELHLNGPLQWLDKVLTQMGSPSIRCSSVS
smiles,measurement,value
Oc1cc2c(cc1C(c1ccc(F)cc1)N1CCOCC1)OCO2 (stereo unspecified),outcome,inactive
